Drawing on PubChem BioAssay (EPA / NIEHS), this text covers outcome and AC50 for five molecules.

Records with an inconclusive call do not appear. The source holds several records for some structures; these can differ, active in one and inactive in another. The source made the active and inactive calls. Rule for the calls, unless noted: active = hit-call score of the fitted dose curve at least 0.9, where 1 is the maximum; inconclusive = response in the unintended direction; inactive = score below 0.9.

The target in test [1] is Retinoic acid receptor alpha (Homo sapiens) (UniProt P10276). In words: ATG_DR5_RAR_CIS: Attagene CIS-FACTORIAL HepG2 Assay for human Retinoic Acid Receptor Alpha (RARE), DR5 submotif (AID 2282934; active = hit-call score of the fitted dose curve at least 0.9, where 1 is the maximum; inactive = score below 0.9). The conditions noted are these: HepG2 Attagene cis-factorial RARE DR5 reporter, mRNA; actives raise or lower the signal. The method, boiled down:
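HepG2 cells transiently transfected with multiplexed reporter units; DR5 cis-element drives reporter through endogenous transcription factors. After 24 h dosing, reporter mRNA quantified by RT-PCR, fluorescent labeling, HpaI digestion and capillary electrophoresis; bidirectional fitting versus DMSO.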

Test [2] is described as follows: ATG_M_19_CIS: Attagene CIS-FACTORIAL HepG2 Assay for M19 Transcription Factor (Internal Marker) (AID 2282939; active = hit-call score of the fitted dose curve at least 0.9, where 1 is the maximum; inactive = score below 0.9). The conditions noted are these: HepG2 Attagene CIS-FACTORIAL M19 internal marker reporter; actives raise or lower the signal. The method, boiled down: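 Signals come from fluorescence of labelled reporter-specific PCR fragments resolved by capillary electrophoresis, following 24 h treatment of HepG2 cells transfected with cis-promoter reporter units; activity was fitted in both directions relative to DMSO.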

Test [3] can be described thus: ATG_GRE_CIS: Attagene CIS-FACTORIAL HepG2 Assay for human Glucocorticoid Response Elements (GRE) (AID 2282947; active = hit-call score of the fitted dose curve at least 0.9, where 1 is the maximum; inactive = score below 0.9). The conditions noted are these: HepG2 GRE cis-reporter, Attagene multiplex mRNA; actives raise or lower the signal. Put shortly:
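Fluorescence intensity of reporter-specific cDNA fragments, separated by capillary electrophoresis, provides the signal. Constructs carry cis-regulating promoters in transiently transfected HepG2 liver cells; 24 h incubation; fitting is bidirectional against DMSO.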

Test [4] concerns the target Hepatocyte nuclear factor 6 (Homo sapiens) (UniProt Q9UBC0). In words: ATG_HNF6_CIS: Attagene CIS-FACTORIAL HepG2 Assay for human Hepatocyte Nuclear Factor 6 (HNF6) (AID 2282952; active = hit-call score of the fitted dose curve at least 0.9, where 1 is the maximum; inactive = score below 0.9). The note with it: HepG2 Attagene cis-factorial HNF6 reporter transcription; actives raise or lower the signal. The method, boiled down: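 Endogenous transcription factor activity in human HepG2 liver cells was captured through cis-regulated reporter constructs. After 24 h treatment, reporter mRNA was measured by RT-PCR with capillary electrophoresis, and activity was fitted in both directions relative to DMSO.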

The nature of test [5]: ATG_MRE_CIS: Attagene CIS-FACTORIAL HepG2 Assay for human Metal Responsive Element (MRE) (AID 2282954; active = hit-call score of the fitted dose curve at least 0.9, where 1 is the maximum; inactive = score below 0.9). The note with it: HepG2 MRE cis-reporter transcription, Attagene multiplex; actives raise or lower the signal. The method, boiled down: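 Measured here is mRNA induction from an MRE cis-element reporter in HepG2 after 24 h, quantified by fluorescence of labelled RT-PCR products on capillary electrophoresis; gain- and loss-of-signal fits use DMSO as baseline.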

Test [6] in a line: ATG_PBREM_CIS: Attagene CIS-FACTORIAL HepG2 Assay for human Phenobarbital-responsive Enhancer Module (PBREM) (AID 2282955; active = hit-call score of the fitted dose curve at least 0.9, where 1 is the maximum; inactive = score below 0.9). The note with it: HepG2 PBREM cis-reporter, Attagene multiplexed transcription; actives raise or lower the signal. The method, boiled down:
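Endogenous transcription factor activity was read from reporter transcripts in transiently transfected human HepG2 liver cells after 24 h dosing. RT-PCR products were fluorescently labelled, HpaI-cut and sized by capillary electrophoresis; activity fitted bidirectionally against DMSO baseline.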

Test [7] deals with Hepatocyte nuclear factor 4-alpha (Homo sapiens) (UniProt P41235). In words: ATG_HNF4a_TRANS: Attagene TRANS-FACTORIAL HepG2 Assay for human Hepatocyte Nuclear Factor 4 alpha (HNF4a) (AID 2282982). The note with it: HepG2 HNF4a transactivation reporter, mRNA readout. Put shortly: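 Endpoint reflects transcriptional activation of a GAL4-UAS reporter by an HNF4a-GAL4 chimera in transfected HepG2 cells, 24 h post-dosing. Fluorescence from RT-PCR products separated by capillary electrophoresis; DMSO baseline.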
Hepatocyte nuclear factor 4-alpha (Homo sapiens), sequence (P41235 whole entry, looked up, the tested form may be a part): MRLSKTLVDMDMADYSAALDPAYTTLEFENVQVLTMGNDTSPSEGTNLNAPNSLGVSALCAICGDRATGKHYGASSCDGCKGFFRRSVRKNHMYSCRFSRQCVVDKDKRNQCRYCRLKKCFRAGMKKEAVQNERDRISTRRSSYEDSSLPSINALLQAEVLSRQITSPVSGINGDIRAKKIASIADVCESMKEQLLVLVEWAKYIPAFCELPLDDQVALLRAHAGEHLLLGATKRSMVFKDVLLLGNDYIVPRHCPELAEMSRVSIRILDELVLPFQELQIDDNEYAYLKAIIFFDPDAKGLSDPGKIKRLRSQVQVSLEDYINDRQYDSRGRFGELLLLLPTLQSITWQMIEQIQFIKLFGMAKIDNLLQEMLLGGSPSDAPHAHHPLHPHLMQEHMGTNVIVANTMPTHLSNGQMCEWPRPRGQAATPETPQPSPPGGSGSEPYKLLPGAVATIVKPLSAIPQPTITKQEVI

Test [8] can be described thus: ATG_M_06_TRANS: Attagene TRANS-FACTORIAL HepG2 Assay for M06 Transcription Factor (Internal Marker) (AID 2282983). The note with it: HepG2 Attagene TRANS M06 internal marker reporter. Put shortly: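 Human liver HepG2 cells bearing transiently transfected chimeric NR-GAL4 reporter units were treated with chemicals for 24 h. Total RNA was reverse-transcribed, reporter sequences amplified and labelled, then quantified by capillary electrophoresis. Activity was fitted upward relative to DMSO.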

A short description of test [9]: ATG_M_32_TRANS: Attagene TRANS-FACTORIAL HepG2 Assay for M32 Transcription Factor (Internal Marker) (AID 2282984).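 Note: transcript level of a background control reporter unit measured by RT-PCR and capillary electrophoresis.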 The note with it: HepG2 Attagene TRANS M32 internal marker reporter. Put shortly: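 Internal-marker readout from a multiplexed transcription reporter panel. HepG2 cells were transfected with GAL4-UAS reporter units, treated 24 hours, and reporter transcript levels determined by fluorescence after RT-PCR and capillary separation.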

The nature of test [10]: ATG_NF_kB_CIS: Attagene CIS-FACTORIAL HepG2 Assay for human Nuclear Factor Kappa B (NF-kB) (AID 2282991; active = hit-call score of the fitted dose curve at least 0.9, where 1 is the maximum; inactive = score below 0.9). The note with it: HepG2 Attagene cis-factorial NF-kB reporter mRNA; actives raise or lower the signal. Put shortly:
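Readout is reporter transcript level, gain or loss versus DMSO, measured 24 h post-dose via RT-PCR, fluorescent labelling and capillary electrophoresis. Human HepG2 liver cells carried transiently transfected CIS reporter constructs reflecting endogenous factors.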

Test [11] deals with Retinoic acid receptor RXR-alpha (Homo sapiens) (UniProt P19793). In words: ATG_RXRa_TRANS: Attagene TRANS-FACTORIAL HepG2 Assay for human Retinoid X Receptor alpha (RXRa) (AID 2283012). Put shortly:
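Measures exogenous chimeric NR-GAL4 activity in transfected HepG2 liver cells after 24 h of dosing. Induced reporter mRNA was detected by RT-PCR with capillary electrophoresis, and gain of signal was analysed against DMSO.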

For test [12], the target named is human Retinoid X Receptor beta (RXRb), RXRB (gene 6257) (UniProt P28702). In words: ATG_RXRb_TRANS: Attagene TRANS-FACTORIAL HepG2 Assay for human Retinoid X Receptor beta (RXRb) (AID 2283013). The method, boiled down: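 Chimeric receptor-Gal4 activity was assessed in transiently transfected human HepG2 cells after 24 h exposure. Transcripts from GAL4-UAS reporters were quantified by fluorescent RT-PCR and capillary electrophoresis, with DMSO as negative control and baseline.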
human Retinoid X Receptor beta (RXRb), RXRB (gene 6257), sequence (P28702 whole entry, looked up, the tested form may be a part): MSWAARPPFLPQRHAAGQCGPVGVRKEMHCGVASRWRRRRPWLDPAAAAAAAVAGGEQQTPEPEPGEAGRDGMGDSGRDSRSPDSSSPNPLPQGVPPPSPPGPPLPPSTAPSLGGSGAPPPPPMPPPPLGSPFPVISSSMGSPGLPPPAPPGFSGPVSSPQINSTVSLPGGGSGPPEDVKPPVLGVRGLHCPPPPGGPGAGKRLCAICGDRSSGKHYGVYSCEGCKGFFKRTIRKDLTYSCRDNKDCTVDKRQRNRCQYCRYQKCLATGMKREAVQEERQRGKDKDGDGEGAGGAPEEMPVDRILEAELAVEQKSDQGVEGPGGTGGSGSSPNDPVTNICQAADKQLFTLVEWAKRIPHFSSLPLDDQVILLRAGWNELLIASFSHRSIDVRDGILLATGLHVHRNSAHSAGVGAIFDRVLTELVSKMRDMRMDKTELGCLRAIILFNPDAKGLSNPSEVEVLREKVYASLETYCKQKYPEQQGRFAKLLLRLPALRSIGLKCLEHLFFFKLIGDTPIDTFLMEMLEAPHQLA

Test [13] is described as follows: ATG_TGFb_CIS: Attagene CIS-FACTORIAL HepG2 Assay for human Transforming Growth Factor (TGF) (AID 2282967; active = hit-call score of the fitted dose curve at least 0.9, where 1 is the maximum; inactive = score below 0.9). The conditions noted are these: HepG2 Attagene CIS TGFb reporter, mRNA transcription; actives raise or lower the signal. The method, boiled down:
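Bidirectional fitting relative to DMSO gave the endpoint. Underlying data: reporter mRNA from HepG2 cells carrying transiently transfected cis-regulated reporter constructs, harvested 24 h after dosing and analyzed by RT-PCR and capillary electrophoresis.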

Test [14] addresses X-box-binding protein 1 (Homo sapiens) (UniProt P17861). In words: ATG_Xbp1_CIS: Attagene CIS-FACTORIAL HepG2 Assay for human X-box Binding Protein 1 (XBP1) (AID 2282972; active = hit-call score of the fitted dose curve at least 0.9, where 1 is the maximum; inactive = score below 0.9). The conditions noted are these: HepG2 XBP1 cis-element reporter, Attagene multiplex; actives raise or lower the signal. The method, boiled down:
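Read-out: fluorescent reporter mRNA fragments resolved by capillary electrophoresis after RT-PCR. Human HepG2 liver cells carried transfected cis-promoter reporter units and were exposed to chemicals for 24 hours. Gain or loss of signal fitted relative to DMSO baseline.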

The target of test [15] is Cellular tumor antigen p53 (Homo sapiens) (UniProt P04637). In words: TOX21_p53_BLA_p2_ratio: Tox21 HCT-116 p53 Agonism Beta-lactamase Assay, Ratio, Phase 2 (AID 2283592). Put shortly: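 Cleaved-to-uncleaved substrate ratio (460 vs 530 nm) measured in HCT116 cells with an inducible beta-lactamase reporter linked to p53 activity. Compounds incubated 16 h at 37C before 2 h room-temperature CCF4-AM loading.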
Cellular tumor antigen p53 (Homo sapiens), sequence (P04637 whole entry, looked up): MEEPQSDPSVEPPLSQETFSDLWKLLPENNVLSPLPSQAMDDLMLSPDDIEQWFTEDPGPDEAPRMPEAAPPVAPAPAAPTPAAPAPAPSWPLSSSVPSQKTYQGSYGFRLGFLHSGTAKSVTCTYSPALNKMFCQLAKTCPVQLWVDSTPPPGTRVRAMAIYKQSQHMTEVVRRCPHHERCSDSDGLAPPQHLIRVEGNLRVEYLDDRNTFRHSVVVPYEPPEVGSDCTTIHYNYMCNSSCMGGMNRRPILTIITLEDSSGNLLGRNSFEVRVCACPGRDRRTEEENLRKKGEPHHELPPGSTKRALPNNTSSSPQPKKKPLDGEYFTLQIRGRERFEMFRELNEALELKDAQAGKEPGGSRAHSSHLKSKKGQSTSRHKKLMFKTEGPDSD

Test [16] shares this target. In words: TOX21_p53_BLA_p3_ratio: Tox21 HCT-116 p53 Agonism Beta-lactamase Assay, Ratio, Phase 3 (AID 2283596). The method, boiled down:
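Cells were seeded at 4000/well, rested 5 h at 37C, then dosed with DMSO compound solutions (217-fold dilution) for 16 h. CCF4-AM substrate was loaded for 2 h at room temperature, and the 460/530 nm emission ratio was fitted for gain of signal versus DMSO.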

The target is the same in test [17]. In words: TOX21_p53_BLA_p4_ratio: Tox21 HCT-116 p53 Agonism Beta-lactamase Assay, Ratio, Phase 4 (AID 2283601). Put shortly: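 HCT-116 p53 beta-lactamase reporter cells (4000/well) preincubated 5 h, then compound (217-fold dilution of DMSO stock) for 16 h at 37C. CCF4-AM substrate added 2 h at room temperature; 460/530 nm emission ratio fitted upward versus DMSO.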

A short description of test [18]: TOX21_p53_BLA_p2_viability: Viability Assessment in the Tox21 HCT-116 p53 Agonism Beta-lactamase Assay, Phase 2 (AID 2283591).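 Note: compound exposure lasted 16 h at 37 °C; actives lower the ATP signal meaning cytotoxicity.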 Put shortly:
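HCT116 p53-bla cells, 4000/well, dosed after 5 h plating (217-fold dilution of DMSO stocks) and incubated 16 h at 37C. Viability taken as cellular ATP by CellTiter-Glo luminescence after 30 min RT; signal loss marks cytotoxicity.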

In test [19] the target is Cellular tumor antigen p53 (Homo sapiens) (UniProt P04637). In words: TOX21_p53_BLA_p5_ratio: Tox21 HCT-116 p53 Agonism Beta-lactamase Assay, Ratio, Phase 5 (AID 2283599). Put shortly: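 HCT-116 p53-bla cells (4000/well) plated 5 h, dosed with compound (217-fold DMSO dilution) for 16 h at 37 C; CCF4-AM substrate 2 h at room temperature. Activity is the 460/530 nm emission ratio (405 nm excitation), fitted in gain-of-signal direction versus DMSO.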

A short description of test [20]: TOX21_p53_BLA_p5_viability: Viability Assessment in the Tox21 HCT-116 p53 Agonism Beta-lactamase Assay, Phase 5 (AID 2283600). The method, boiled down: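 Viability is taken from cellular ATP content, measured by luciferase luminescence in the same wells after the beta-lactamase ratio read. Cells are seeded at 4000 per well and exposed to DMSO-dissolved compounds, diluted 217-fold, for 16 h.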

Retinoic acid receptor RXR-alpha (Homo sapiens), sequence (P19793 whole entry, looked up, the tested form may be a part): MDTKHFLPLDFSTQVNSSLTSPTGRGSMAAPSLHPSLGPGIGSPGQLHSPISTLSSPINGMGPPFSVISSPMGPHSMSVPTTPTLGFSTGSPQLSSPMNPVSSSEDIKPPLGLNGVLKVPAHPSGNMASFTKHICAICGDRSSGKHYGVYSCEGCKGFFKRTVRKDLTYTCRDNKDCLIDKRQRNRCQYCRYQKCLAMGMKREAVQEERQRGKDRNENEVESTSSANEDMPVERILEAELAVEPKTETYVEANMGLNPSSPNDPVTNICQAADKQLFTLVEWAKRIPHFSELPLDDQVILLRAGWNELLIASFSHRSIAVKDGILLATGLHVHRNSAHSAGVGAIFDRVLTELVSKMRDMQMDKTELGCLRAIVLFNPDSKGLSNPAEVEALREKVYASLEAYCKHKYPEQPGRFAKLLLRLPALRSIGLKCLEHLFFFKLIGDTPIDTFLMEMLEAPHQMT
X-box-binding protein 1 (Homo sapiens), sequence (P17861 whole entry, looked up, the tested form may be a part): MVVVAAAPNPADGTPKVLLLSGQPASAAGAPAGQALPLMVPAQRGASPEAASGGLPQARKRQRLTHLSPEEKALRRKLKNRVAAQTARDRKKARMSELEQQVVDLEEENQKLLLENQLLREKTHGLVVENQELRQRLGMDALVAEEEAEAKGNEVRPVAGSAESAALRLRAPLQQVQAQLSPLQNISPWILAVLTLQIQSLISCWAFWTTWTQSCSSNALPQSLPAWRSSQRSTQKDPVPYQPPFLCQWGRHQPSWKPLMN
Hepatocyte nuclear factor 6 (Homo sapiens), sequence (Q9UBC0 whole entry, looked up): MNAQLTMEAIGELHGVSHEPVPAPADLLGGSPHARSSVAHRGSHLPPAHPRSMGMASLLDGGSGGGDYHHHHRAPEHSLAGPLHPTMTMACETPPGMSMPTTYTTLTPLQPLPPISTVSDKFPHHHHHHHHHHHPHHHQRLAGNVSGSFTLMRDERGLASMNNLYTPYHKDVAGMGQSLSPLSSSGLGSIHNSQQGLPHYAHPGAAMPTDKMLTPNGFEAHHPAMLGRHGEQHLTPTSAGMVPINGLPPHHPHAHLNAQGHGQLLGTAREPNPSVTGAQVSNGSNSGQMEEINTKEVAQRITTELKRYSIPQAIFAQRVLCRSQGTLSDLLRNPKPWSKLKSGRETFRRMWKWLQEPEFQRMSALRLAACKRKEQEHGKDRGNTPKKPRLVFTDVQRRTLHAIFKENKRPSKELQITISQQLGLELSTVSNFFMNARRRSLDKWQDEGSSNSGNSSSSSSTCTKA
Retinoic acid receptor alpha (Homo sapiens), sequence (P10276 whole entry, looked up): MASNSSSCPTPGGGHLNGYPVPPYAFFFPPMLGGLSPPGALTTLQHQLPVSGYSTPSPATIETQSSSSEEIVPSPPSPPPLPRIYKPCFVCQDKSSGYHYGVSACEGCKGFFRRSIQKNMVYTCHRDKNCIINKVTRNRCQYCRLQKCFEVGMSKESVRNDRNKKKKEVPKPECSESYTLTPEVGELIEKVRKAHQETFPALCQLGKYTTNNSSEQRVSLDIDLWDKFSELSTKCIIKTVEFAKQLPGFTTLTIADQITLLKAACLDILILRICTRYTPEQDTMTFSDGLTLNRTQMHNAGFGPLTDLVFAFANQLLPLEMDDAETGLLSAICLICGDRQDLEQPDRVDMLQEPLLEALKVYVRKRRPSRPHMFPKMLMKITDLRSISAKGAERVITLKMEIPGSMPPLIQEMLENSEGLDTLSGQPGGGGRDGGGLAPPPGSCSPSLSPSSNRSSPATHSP

`CCCC(=O)OC/C=C(\C)CCC=C(C)C`: the call in test [1], in test [2], in test [3], in test [4], in test [5] and in test [6] was inactive. Also, the call in test [7], in [8], in test [9], in test [10], in [11] and in test [12] was inactive.
For `CCCCCCCCCCC1CO1` (configuration not stated), the molecule was called inactive in [2], in test [6], in [13], in test [14], in [9] and in test [10]. Also, the call in test [11], in test [12], in test [15], in test [16] and in test [17] was inactive. Moreover, in test [5], the half-maximal activity concentration (AC50) was 152 µM (active).
Take `Nc1ccc(S(=O)(=O)Nc2cnc3ccccc3n2)cc1`: the result in test [2], in test [3], in [4], in test [5], in test [6] and in test [13] was inactive. The call in test [14], in test [7], in test [8], in [9], in test [10] and in [11] was inactive. In addition, the outcome in test [18], in test [15], in [16], in [19], in [20] and in [17] was inactive. Moreover, the AC50 in test [12] was 31.5 µM (active).
On to `CN(C)CCC(c1ccc(Cl)cc1)c1ccccn1` (configuration not stated), for which the outcome in [2], in [3], in [5], in test [14], in [8] and in [9] was inactive. Further, the result in [10], in test [18], in test [16] and in test [20] was inactive.
As to `CN(C)CCCN1c2ccccc2CCc2ccc(Cl)cc21`, the call in test [2], in [3], in test [5], in [6], in test [13] and in test [14] was inactive. In addition, the result in test [7], in test [8], in [10], in test [11], in [15] and in test [16] was inactive. Moreover, the result in [19], in [20] and in [17] was inactive. For the same molecule, the half-maximal activity concentration (AC50) was 5.79 µM (active) in test [12], 79 µM (active) in test [18], 86.8 µM (active) in test [19] and 77.1 µM (active) in test [20].
